# Results published in PubChem BioAssay (NCI).
# Compounds without any hit were thinned out: in the full panel of roughly 83,000, 20% have a hit.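 Interpretation: 100, growth as untreated; towards 0, rising growth inhibition; 0, no net growth; 0 to -100, cell death. Compounds scoring below 10 were considered active.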 Unmarked numbers belong to inactive results. Activity calls are given as the source filed them.
# Tested on: M14 melanoma
# Assay: NCI-60 one-dose screen, 48 h (100 = growth as untreated, 0 = no growth, -100 = all killed)
# Settings: 10 µM unless noted
# Protocol: Growth inhibition of the M14 human tumor cell line is measured as a screen for anti-cancer activity. Cells are grown in 96 well plates and exposed to the test compound for 48 hours. Compounds are tested at a single concentration, which is 10^-5 M for most compounds. The reported endpoint is percent growth (GI% or GIPRCNT), where numbers from 0 - 100% represent growth inhibition, and numbers from -100% - 0 represent cell death. For example, a value of 40 represents 60% growth inhibition. A value of 0 means no net growth occurred over the course of the experiment. A value of -40 indicates 40% of cells at the beginning of the experiment died by the end of the experiment. A value of -100 means all cells are dead at the end of the experiment.
# NCI-60 Human Tumor Cell Lines Screen was performed using the standard one-dose NCI protocol, which is described in more detail at https://dtp.cancer.gov/discovery_development/nci-60/default.htm.
# Compounds with GIPRCNT values below 10 were considered active. Activity score was based on GIPRCNT using the following formula: […]
# Score is 0 for GIPRCNT values of 100 or above, 50 for GIPRCNT values of 0, and 100 for GIPRCNT values of -100.
row,SMILES,growth
1,COc1cccc(-c2nc3sccn3c2-c2ccnc(NCCNS(=O)(=O)c3cccc(Cl)c3)c2)c1,48.4%
2,Cc1c(C(=O)N[C@@H](Cc2ccccc2)C(=O)C(=O)NCCc2ccccc2)[nH]c2ccccc2c1=O,110%
3,COc1cc(/C=N/n2c(CN3CCOCC3)nc3ccccc3c2=O)cc(OC)c1OC,102%
4,CCN1C(=O)N(CC)C2Nn3c(s/c(=C\c4cccc([N+](=O)[O-])c4)c3=O)=NC21 (stereo not given),22.2%
5,c1ccc2c(c1)nc(CN1CCOCC1)n1cc(N3CCCC3)nc21,107%
6,COc1cccc(-c2nn(-c3ccccc3)cc2-c2ccnc(NCCNC(=O)Nc3ccc(Cl)c(Cl)c3)c2)c1,-36.8% (active)
7,COc1ccc(C(=O)COc2ccc(/C=C3\Oc4ccccc4C3=O)cc2)cc1,84.7%
8,O=C(Nc1cccc(C(F)(F)F)c1)Nc1cccc(C(F)(F)F)c1,13%
9,Cc1cccc(NC(=O)N/C(N)=N/c2nc(C)c(C)s2)c1,28.1%
10,CC(C)C(=O)Nc1n[nH]c2cc(-c3cccc(NS(=O)(=O)C4CC4)c3)ccc12,55.7%
11,Oc1ccc(CN2CCC(N3CCOCC3)CC2)c2cccnc12,24.2%
12,COc1ccc(/C=N\NC(=O)c2cc(-c3ccc(Br)cc3)n(-c3ccc(S(N)(=O)=O)cc3)n2)cc1,30.9%
13,COC(=O)[C@]12CC[C@@H](C)[C@H](C)[C@@H]1C1=CC[C@@H]3[C@@]4(C)C(C=O)=C[C@@](C)(COC(=O)/C=C/c5ccccc5)[C@@H]4[C@H](O)C[C@@]3(C)[C@]1(C)CC2,-43% (active)
14,O=C(Nc1cccc(Oc2nnc(Cl)c3ccccc23)c1)Nc1ccc(Cl)c(C(F)(F)F)c1,-62.8% (active)
15,N#C/C(=C\c1ccc2c(c1)OCO2)n1nnc2cc(F)c(F)cc21,57%
16,CC1=C([Se]CC(OC(=O)CC[Se]c2ccccc2)C(=O)NCCCCCC(=O)OCc2ccccc2)C(=O)c2ccccc2C1=O (stereo not given),-36.8% (active)
17,N#CC1=C(c2ccc(Br)cc2)NC(SCC(=O)c2ccc(Br)cc2)NC1=O (stereo not given),100%
18,COc1cccc(-c2nn(-c3ccccc3)cc2-c2ccnc(NCCNC(=O)Nc3cccc(C(F)(F)F)c3)c2)c1,7.52% (active)
19,O=C(c1ccccc1)N1N=C(c2ccccc2)CC1c1nnc2n(Cc3ccccc3)c(=O)c3c4c(sc3n12)CCCC4 (stereo not given),111%
20,Nc1n[nH]c2cc(F)c([C@@H]3Nc4c(F)cc5[nH]ncc5c4[C@H]4C5CCC(C5)[C@@H]34)cc12 (stereo not given in full),21.2%

row,SMILES,growth
1,O=C(Nc1cccc(Cl)c1)c1cc(N=Nc2ccc([N+](=O)[O-])cc2Cl)ccc1O,103%
2,O=c1c2c3c(sc2nc(N/N=C/c2ccc(Br)cc2)n1Cc1ccccc1)CCCC3,75.8%
3,COc1cc(-c2n/c(=C\c3c(O)[nH]c4ccc(Cl)cc34)cc3c2=Nc2ccccc2-3)cc(OC)c1OC,0.836% (active)
4,Fc1cnc(NC2CC2)nc1-c1cnc2ccc(N3CCOCC3)cn12,-26% (active)
5,COc1ccc(-c2nc(SCC(=O)Nc3nc(-c4ccccc4)cs3)[nH]c(=O)c2C#N)cc1,89.6%
6,COc1cc(C2CC(=O)Nc3c2c(C)nn3-c2nc3ccccc3[nH]2)cc2c1OCC(=O)N2 (stereo not given),34.8%
7,COc1ccc(N=Nc2ccc(O)c(=O)cc2)cc1,13%
8,CCCCCCCOc1c(OC)cc(C2CC(=O)Nc3c2c(C)nn3-c2nc3ccccc3[nH]2)cc1OC (stereo not given),4.61% (active)
9,COc1ccc(C2=Nc3c(N)ncnc3NC(c3ccc4c(c3)OCO4)C2)cc1 (stereo not given),73.8%
10,C=CCOC1=CC(=O)c2ccccc2C1=O,79.5%
11,COc1cc(C(=O)c2cc(C)c3[nH]c4ccc(Cl)cc4c3c2C)cc(OC)c1OC,17.5%
12,Cc1ccc(/C=C/c2c(C(=O)/C=C/c3ccc(C(F)(F)F)cc3)c(C)nc3ccccc23)cc1,-35.8% (active)
13,C[n+]1cccc(CC(=O)NO)c1,99.2%
14,O=C1CCC2=C3C4CCCCC4C(=O)C4CCCC(OC2C1)C34 (stereo not given),0.565% (active)
15,O=c1c2c3c(sc2n2c(-c4cc(-c5ccccc5)nn4-c4ccccc4)nnc2n1Cc1ccccc1)CCCC3,92.4%
16,Cc1ccc(-c2c(-c3ccccc3)c(=O)oc3ccc(C)cc23)cc1,102%
17,CCCCCCCCn1ccc2cc(NC(=O)Cn3cc(CN4CCCC4)nn3)ccc21,-66.5% (active)
18,CN(C)CC1=NC2SC=C(c3ccccc3)C2C(=O)N1CC#N (stereo not given),105%
19,COC(=O)c1ccc(C2Nc3ccc(S(=O)(=O)Nc4ccc(C)c(C)c4)cc3C3OCCC23)cc1 (stereo not given),94.1%
20,Cc1ccc2c(c1)Sc1c(ccc3ccccc13)N2,65.4%
